According to PubChem BioAssay (Tox21):
Inconclusive results are not listed. Unmarked numbers belong to inactive results. Calls of active or inactive are those of the source. Calls come from the whole dose curve; as a rule, active = well fitted cell-killing curve with a large enough effect in the repeat runs; inconclusive = weak or mixed curves, or effect the other way; inactive = flat fitted curve, though single readings scatter.

assay: qHTS assay to identify small molecule agonists of the constitutive androstane receptor (CAR) signaling pathway - cell viability counter screen (AID 1224836); conditions: HepG2-CYP2B6-hCAR viability, CellTiter-Fluor, 23 h, PK11195 added to every well; series mostly up to 92.4 µM; viability change, negative = cytotoxic: at the top concentration
Procedure, shortened: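 HepG2-CYP2B6-hCAR, 2500 cells/well, 4 h pre-incubation; cpd 15 conc + PK11195 0.75 uM final; 23 h, 37 C/5% CO2; CellTiter-Fluor, fluorescence.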
% is set by controls: 0 for no effect and ±100 for the full control effect; potency is the fitted concentration of half-maximal effect.
Note: nearly all actives have a fitted effect of over 45% in size.

In the case of `CCCCCCCCCCCCOC(=O)c1cc(O)c(O)c(O)c1`, the Potency is reported as 68.3 µM (active).

Compared with `CC(C)=C1CC[C@@H](C)CC1=O`, `C[C@]12CC[C@H]3C(=CCc4cc(O)ccc43)[C@@H]1CCC2=O` is lower in “viability change, negative = cytotoxic” value: -6.32% for the first, -12.9% for the second.

Compared with `C=C1C(C)(C)[C@@]2(Cl)C(Cl)[C@]1(Cl)C(Cl)(Cl)C2(Cl)Cl` (some centres undefined), `CSc1c(Cl)c(Cl)c(Cl)c(Cl)c1Cl` is higher in “viability change, negative = cytotoxic” value: -4.64% for the first, 5.4% for the second.

Going from `CCCCN(C)C` to `CCCC(C)CCC(C)=O` (centres undefined), the “viability change, negative = cytotoxic” value rises from 0.261% to 3.7%.

First: CCc1cccc(C)c1
Second: CCc1ccc(C)nc1
The “viability change, negative = cytotoxic” value of the first is lower: 3.09% for the first, 3.33% for the second.

First: CCO[Si](CCCSSSSCCC[Si](OCC)(OCC)OCC)(OCC)OCC
Second: CCCCCCCCCCCC(=O)N(CC)CC
The “viability change, negative = cytotoxic” value of the first is higher: 2.73% for the first, 0.454% for the second.

First: OCCCS
Second: SCCCCCCCCS
The “viability change, negative = cytotoxic” value of the first is lower: 0.655% for the first, 9.15% for the second.

Compared with `CCN(CC)CCSC(=O)C(c1ccccc1)c1ccccc1`, `CC(=O)Oc1ccc(C2(c3ccc(OC(C)=O)cc3)Oc3ccccc3NC2=O)cc1` is lower in “viability change, negative = cytotoxic” value: -7.45% [at 42.5 µM] for the first, -21.7% [at 42.5 µM] for the second.

Going from `CCN(CC)CCOC(=O)C1(C2CCCCC2)CCCCC1` to `CCC1(c2cnc[nH]2)Cc2ccccc2C1`, the “viability change, negative = cytotoxic” value rises from -7.71% [at 42.5 µM] to -1.47% [at 42.5 µM].

`O=S(O)O` showed a viability change, negative = cytotoxic of 7.71% [at 19 µM].

assay: qHTS assay to identify small molecule antagonists of the constitutive androstane receptor (CAR) signaling pathway - cell viability counter screen (AID 1224837); conditions: HepG2-CYP2B6-hCAR viability, CellTiter-Fluor, 23 h, co-treated with 50 nM CITCO; series mostly up to 92.4 µM; activity change, negative = cytotoxicity: at the top concentration
Procedure, shortened: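 Using CellTiter-Fluor, viability is scored in HepG2 cells stably carrying hCAR and a 2.2kb CYP2B6 reporter after 23 hr compound exposure across 15 concentrations, with CITCO present at 50 nM.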

First: C/C=C/CO
Second: ClC/C=C\CCl
The “activity change, negative = cytotoxicity” value of the first is higher: 0.54% for the first, 0.5% for the second.

Going from `COc1ccc(C#N)cc1` to `CCc1cccc(C)c1`, the “activity change, negative = cytotoxicity” value falls from 8.86% to -0.519%.

First: C=CC(C)C#N (centres undefined)
Second: CCCC(C)CCC(C)=O (centres undefined)
The “activity change, negative = cytotoxicity” value of the first is lower: -0.733% for the first, 1.35% for the second.

Compared with `CN(C)CCN1CCOCC1`, `CCCCN(C)C` is higher in “activity change, negative = cytotoxicity” value: 0.435% for the first, 5.52% for the second.

Compared with `O=C1OC(=O)c2ccc3c4c(ccc1c24)C(=O)OC3=O`, `O=C1OC(=O)c2cccc3cccc1c23` is lower in “activity change, negative = cytotoxicity” value: -1.07% for the first, -5.46% for the second.

Compared with `CCCCCCS`, `SCCCCCCCCS` is higher in “activity change, negative = cytotoxicity” value: 1.81% for the first, 12.8% for the second.

Compared with `CC(C)(C)C1=CC(=O)C=C(C(C)(C)C)C1=O`, `C[Si](C)O[Si](C)C` is higher in “activity change, negative = cytotoxicity” value: 0.657% for the first, 2.25% for the second.

First: c1ccc2c(c1)CCC2
Second: CC(=O)c1ccccc1N
The “activity change, negative = cytotoxicity” value of the first is higher: -1.7% for the first, -5.97% for the second.

First: CC1CNCC(C)O1 (centres undefined)
Second: CC(C)=C1CC[C@@H](C)CC1=O
The “activity change, negative = cytotoxicity” value of the first is lower: -4.18% for the first, 2.02% for the second.

First: C=C1C(C)(C)[C@@]2(Cl)C(Cl)[C@]1(Cl)C(Cl)(Cl)C2(Cl)Cl (some centres undefined)
Second: CSc1c(Cl)c(Cl)c(Cl)c(Cl)c1Cl
The “activity change, negative = cytotoxicity” value of the first is lower: -12.5% for the first, 11.3% for the second.

Going from `CCO[Si](CCCSSSSCCC[Si](OCC)(OCC)OCC)(OCC)OCC` to `CCCCCCCCCCCC(=O)N(CC)CC`, the “activity change, negative = cytotoxicity” value falls from 3.83% to 1.68%.

First: C[C@]12CC[C@H]3C(=CCc4cc(O)ccc43)[C@@H]1CCC2=O
Second: CCc1ccc(C)nc1
The “activity change, negative = cytotoxicity” value of the first is higher: -4.42% for the first, -7.95% for the second.

For `OCCCS`, the “activity change, negative = cytotoxicity” value was 4.67%.

Compared with `NC(=O)C(=O)N/N=C/c1ccc([N+](=O)[O-])o1`, `CC(=O)Oc1ccc(C2(c3ccc(OC(C)=O)cc3)Oc3ccccc3NC2=O)cc1` is lower in “activity change, negative = cytotoxicity” value: -11.8% [at 42.5 µM] for the first, -22% [at 42.5 µM] for the second.

Going from `Cc1ccc(-n2[nH]c(C)c(N=Nc3cccc(-c4cccc(C(=O)O)c4)c3O)c2=O)cc1C` to `CCN(CC)CCSC(=O)C(c1ccccc1)c1ccccc1`, the “activity change, negative = cytotoxicity” value falls from 0.842% [at 42.5 µM] to -19% [at 42.5 µM].

First: Nc1ncnc2c1ncn2[C@@H]1O[C@H](COP(=O)(O)O)[C@@H](O)[C@H]1O
Second: CCC1(c2cnc[nH]2)Cc2ccccc2C1
The “activity change, negative = cytotoxicity” value of the first is higher: 5.23% [at 42.5 µM] for the first, -2.71% [at 42.5 µM] for the second.

With `CCN(CC)CCOC(=O)C1(C2CCCCC2)CCCCC1` the “activity change, negative = cytotoxicity” value was -19.9% [at 42.5 µM].

With `CCN=C1C=CC(=C(c2ccc(N(CC)CC)cc2)c2ccc(N(CC)CC)cc2)c2ccccc21` the Potency was 6.08 µM (active).
In the case of `N#CSCSc1nc2ccccc2s1`, the Potency is reported as 27.3 µM (active).
With `CCCCCCCCCCCCOC(=O)c1cc(O)c(O)c(O)c1` the Potency was 68.3 µM (active).

For `O=S(O)O`, the activity change, negative = cytotoxicity was -3.41% [at 19 µM].
